KB-V1 MDR tox: KB-V1 MDR subline cytotoxicity; KB-V1 MDR cells viability, CellTiter-Glo, 72 h; Potency, µM (doses to about 46.1 µM), most hits filed as cytotoxic; hit rate 3.4% among 400,000; further: on the % scale 0 is the no-effect control and ±100 the full control effect; nearly all actives have a fitted effect of over 60% in size
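KB-V1 MDR subline cells in DMEM (phenol-red free, 10% FBS) exposed to compounds in qHTS concentration series for 72 h at 37 degrees C. Viability read by CellTiter-Glo luminescence; concentration-effect curves fitted after normalization and correction.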
HT1080NT lethal: kills 2HG-producing HT-1080-NT fibrosarcoma cells; HT-1080-NT fibrosarcoma viability, CellTiter-Glo ATP luminescence, 48 h; Potency, µM (highest dose often 46.1 µM), without a hit: at the highest dose activity, negative = less viability, hits mostly cytotoxic; hit rate 1.6% among 360,000;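 further: NT is the 2HG producing partner of a matched IDH1 knockdown line; 0% = DMSO-treated cells and -100% = media-only wells without cells; nearly all actives have a fitted effect of over 55% in size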
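Fibrosarcoma NT cells, 750 per well in 5% FBS RPMI, were exposed to compound for 48 hours. Viability: CellTiter-Glo luminescence.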
KB-3-1 tox: KB-3-1 parental cell cytotoxicity | hit rate 1.4% among 400,000 | KB-3-1 viability, CellTiter-Glo ATP luminescence, 72 h | Potency, µM (highest dose often 46.1 µM), hits mostly cytotoxic; further: on the % scale 0 is the no-effect control and ±100 the full control effect; nearly all actives have a fitted effect of over 60% in size
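Screening of KB-3-1 cells (DMEM, 10% FBS, phenol-red free) ran from lowest to highest compound concentration; after 72 h at 37 °C viability was read luminescently and curves fitted.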
SW480 rerep: inducers of DNA re-replication in SW480 colon cancer cells | SW480 DNA re-replication, Hoechst DNA content imaging, 48 h | Potency, µM (top dose mostly 46.1 µM), inactives show at the top dose re-replication activation, usual class: activators | hit rate 1.8% among 340,000; further: % of control where 0% means no effect; nearly all actives have a fitted effect of over 55% in size
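Per well, 250 cells were exposed to pinned compound for 48 hr. Nuclear DNA was visualised with Hoechst (40 min, 37 C) and total object intensity recorded by fluorescence scanning.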
MCF10A rerep: DNA re-replication induction in MCF 10a cells; Potency, µM (doses to about 46.1 µM), for the others: at the top dose activity, positive = re-replication, most hits filed as activators; AID 624296; hit rate 2.9% among 350,000; MCF 10A DNA re-replication, Hoechst nuclear intensity, 48 h; further: % of control where 0% means no effect; nearly all actives have a fitted effect of over 50% in size
HT1080 IDH1KD tx: toxicity to HT-1080 IDH1 knockdown cells (counter line). HT-1080 IDH1 knockdown viability, ATP luminescence, 48 h. Potency, µM (series often up to 46.1 µM), for inactives: at the highest dose activity, negative = toxicity, hits mostly cytotoxic. hit rate 2% among 360,000;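 further: 0% = DMSO wells and -100% = cell-free medium wells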
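Assay cells: HT-1080 with IDH1 knockdown, 750 per well, RPMI/5% FBS. Exposure: 48 h at 37 °C following 2 h pre-incubation. Read: CellTiter-Glo luminescence; fitted concentration-response, curve class assigned.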
* = called active by the depositor; i = inactive; ? = inconclusive; . = no result shown; [ ] = dose if it differs, or a comment. A selection: hits, their analogues and other compounds. The true share with any hit is near 7.9%. The call rests on the fitted dose curve; in most records, active means well fitted curve in the direction sought with a large enough effect; inconclusive means small, poorly fitted or top-dose-only effect, or another doubt; inactive means no such curve, though single readings can be large; an effect the other way counts as inactive or inconclusive. Potency means the concentration at half of the fitted maximal effect.

SMILES	KB-V1 MDR tox	HT1080NT lethal	KB-3-1 tox	SW480 rerep	MCF10A rerep	HT1080 IDH1KD tx
CCCN1CCC2(CC1)NC(C(=O)O)Cc1c2[nH]c2ccccc12 (configuration not stated)	i	0%	i	2%	-1%	-13%
Brc1ccc(CN2CCN(Cc3c[nH]c4ccccc34)CC2)cc1	?	23µM*	?	?	?	21µM*
CN(C)C(=O)c1cc2c(c(-c3cccc(C4=CCCCC4)c3)n1)[C@@H](CCO)N(S(=O)C(C)(C)C)C2 (some centres not stated)	i	8%	i	.	.	6%
CN(C)CCCNc1nc2cc(-c3cccc(C(F)(F)F)c3)sc2c(=O)n1C	i	?	i	.	.	?
CC(Nc1nc(-c2ccccc2O)nc2ccccc12)c1ccccc1 (configuration not stated)	i	?	i	?	21µM*	?
COc1cc(-c2nc3ccccn3c2NCc2ccccc2)ccc1SC1CCCCC1	?	?	?	29%	26µM*	?
COc1ccc(/C(C)=N/NS(=O)(=O)c2ccccc2)c(OC)c1	i	7%	i	-2%	-3%	9%
O=[N+]([O-])c1ccc(Sc2nnnn2-c2ccccc2)nc1	?	16µM*	?	6.5µM*	3.7µM*	21µM*
COc1ccc(C(=O)c2[nH]c(N)c(C(=O)NCCc3c[nH]c4ccccc34)c2-c2ccc(Cl)c(F)c2)cc1	i	?	?	.	.	21µM*
CC(=O)C1=C(c2cccc([N+](=O)[O-])c2)N(C(C)=O)n2c(C)nnc2S1	i	?	15µM*	?	23µM*	?
COc1ccc(C2CC(c3ccccc3)=NN2C(=O)COC(=O)c2cccc(S(=O)(=O)N(C)C)c2)cc1 (configuration not stated)	3.7µM*	-11%	i	-1%	-1%	-4%
c1ccc(CCc2nn3c(Cn4cnc5ccccc54)nnc3s2)cc1	18µM*	-21%	?	0%	0%	?
CCOc1ccccc1NC(=O)CSc1nc2c(c(=O)[nH]1)CCC2	i	.	i	.	.	.
CCN1CCN(Cc2coc3ccc(C)cc3c2=O)CC1	i	-5%	i	-7%	?	-12%
CSc1cc(-c2ccccc2)[nH]c(=O)c1C#N	i	-12%	i	15µM*	-1%	-11%
Cn1c(SSc2ccc(-c3cccnc3)n2C)ccc1-c1cccnc1	?	10µM*	?	?	204%	12µM*
COc1ccc(C(=O)N2CCn3c2nc2ccccc23)cc1	i	12%	i	-5%	19%	4%
O=C(Nc1ccc2c(c1)OCO2)c1ccc2c(c1)OCO2	i	-7%	i	0%	0%	0%
Fc1ccc(F)c(C2=NNC(=Nc3ccccc3F)SC2)c1	?	?	?	?	21µM*	?
COc1cccc(Nc2nc(C(N)CO)cs2)n1 (configuration not stated)	i	-13%	i	.	.	-6%
O=c1ccc(/C=C/c2ccccc2)nn1Cc1ccc(F)cc1	i	-4%	i	3%	?	-27%
COc1cc2c(cc1OC)C(c1ccc(Br)cc1)CC(=O)N2 (configuration not stated)	i	-2%	i	?	0.65µM*	-3%
Cc1nc2nc(C)c(CCC(=O)N3CCc4ccccc43)c(C)n2n1	21µM*	7%	i	-6%	2%	1%
Cc1c(C#N)c(N)nc2c3c(sc12)NC(=O)CC3c1ccc(Cl)cc1 (configuration not stated)	?	21µM*	i	.	?	16µM*
Cn1c2ccccc2c2cnn(CC(=O)Nc3ccccc3C(F)(F)F)c(=O)c21	?	.	i	.	.	.

Source: PubChem BioAssay (National Center for Advancing Translational Sciences (NCATS))
